9 compounds from the supplement of paper PMC11732987, “Enantioselective OTUD7B fragment discovery through chemoproteomics screening and high-throughput optimisation” (Communications Chemistry, 2025) can be followed below.

Test in all cases: log2 ratio of Biotin-Ahx-Ub-VS probe labelling (fragment/DMSO); higher = less target engagement (more negative = stronger competition), active = hit call of the paper (q ≤ 0.05, log2 ratio ≤ -1)
Common to all, as to conditions: compound concentration: 200 uM; treatment time: 3 h

In one assay the target is UniProt O00507. An outline of the steps: (§1)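 HEK293T lysate (495 µg per sample, in Tris/CHAPS/IGEPAL buffer with protease inhibitors) was treated in triplicate with fragment at 200 µM or with DMSO for 3 h. It was then treated with Biotin-Ahx-Ub-VS (0.5 µM final) for 1 h. Labelled DUBs were NeutrAvidin-enriched, digested with LysC and trypsin, and run by diaPASEF LC-MS/MS. Spectronaut label-free quantities were global-median-normalised. Values are average log2 ratios fragment/DMSO by unpaired t-test, using proteins with ≥2 unique peptides.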

The target in the next assay is UniProt P51784. An outline of the steps:
as §1

The target of the next assay is T1, UniProt Q5T2D3.
T1 sequence (whole entry): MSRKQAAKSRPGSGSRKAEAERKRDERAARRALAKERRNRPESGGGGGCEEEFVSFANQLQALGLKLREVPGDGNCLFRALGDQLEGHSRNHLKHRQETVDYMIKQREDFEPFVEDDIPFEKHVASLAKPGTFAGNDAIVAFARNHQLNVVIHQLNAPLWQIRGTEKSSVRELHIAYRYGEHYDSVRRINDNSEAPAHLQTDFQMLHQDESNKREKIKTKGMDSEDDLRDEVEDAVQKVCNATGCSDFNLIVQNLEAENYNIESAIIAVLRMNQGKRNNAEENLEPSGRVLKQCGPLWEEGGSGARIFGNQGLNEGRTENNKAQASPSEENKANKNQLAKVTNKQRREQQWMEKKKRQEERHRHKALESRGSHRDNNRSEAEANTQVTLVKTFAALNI
An outline of the steps: as §1

For a further assay, the target named is T2, UniProt Q8TE49.
T2 sequence (whole entry): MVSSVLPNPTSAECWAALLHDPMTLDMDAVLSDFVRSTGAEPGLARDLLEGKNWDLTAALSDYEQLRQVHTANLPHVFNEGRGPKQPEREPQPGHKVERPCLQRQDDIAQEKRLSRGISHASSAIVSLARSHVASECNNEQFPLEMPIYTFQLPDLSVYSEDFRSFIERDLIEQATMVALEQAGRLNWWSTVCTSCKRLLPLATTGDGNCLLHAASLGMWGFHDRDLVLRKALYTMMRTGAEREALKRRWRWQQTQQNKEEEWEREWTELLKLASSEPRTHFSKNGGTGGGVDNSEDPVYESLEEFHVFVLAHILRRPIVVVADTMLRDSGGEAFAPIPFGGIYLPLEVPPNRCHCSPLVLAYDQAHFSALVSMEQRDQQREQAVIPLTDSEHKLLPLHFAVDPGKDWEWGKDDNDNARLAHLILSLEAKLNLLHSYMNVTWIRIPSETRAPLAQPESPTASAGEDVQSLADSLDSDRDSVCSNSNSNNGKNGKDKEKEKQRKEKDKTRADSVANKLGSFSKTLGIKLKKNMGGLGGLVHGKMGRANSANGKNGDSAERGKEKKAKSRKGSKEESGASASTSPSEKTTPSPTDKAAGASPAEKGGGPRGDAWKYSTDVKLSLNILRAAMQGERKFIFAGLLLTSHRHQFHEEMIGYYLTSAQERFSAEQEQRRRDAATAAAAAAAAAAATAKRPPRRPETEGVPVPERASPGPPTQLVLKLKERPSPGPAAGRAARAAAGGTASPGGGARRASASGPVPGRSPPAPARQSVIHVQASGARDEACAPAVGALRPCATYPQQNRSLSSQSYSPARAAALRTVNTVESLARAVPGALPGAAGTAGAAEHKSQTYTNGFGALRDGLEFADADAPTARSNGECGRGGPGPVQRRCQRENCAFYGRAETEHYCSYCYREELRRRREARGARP
The procedure, abridged:
as §1

Another assay concerns the target T3, UniProt Q9P2H5.
T3 sequence (whole entry): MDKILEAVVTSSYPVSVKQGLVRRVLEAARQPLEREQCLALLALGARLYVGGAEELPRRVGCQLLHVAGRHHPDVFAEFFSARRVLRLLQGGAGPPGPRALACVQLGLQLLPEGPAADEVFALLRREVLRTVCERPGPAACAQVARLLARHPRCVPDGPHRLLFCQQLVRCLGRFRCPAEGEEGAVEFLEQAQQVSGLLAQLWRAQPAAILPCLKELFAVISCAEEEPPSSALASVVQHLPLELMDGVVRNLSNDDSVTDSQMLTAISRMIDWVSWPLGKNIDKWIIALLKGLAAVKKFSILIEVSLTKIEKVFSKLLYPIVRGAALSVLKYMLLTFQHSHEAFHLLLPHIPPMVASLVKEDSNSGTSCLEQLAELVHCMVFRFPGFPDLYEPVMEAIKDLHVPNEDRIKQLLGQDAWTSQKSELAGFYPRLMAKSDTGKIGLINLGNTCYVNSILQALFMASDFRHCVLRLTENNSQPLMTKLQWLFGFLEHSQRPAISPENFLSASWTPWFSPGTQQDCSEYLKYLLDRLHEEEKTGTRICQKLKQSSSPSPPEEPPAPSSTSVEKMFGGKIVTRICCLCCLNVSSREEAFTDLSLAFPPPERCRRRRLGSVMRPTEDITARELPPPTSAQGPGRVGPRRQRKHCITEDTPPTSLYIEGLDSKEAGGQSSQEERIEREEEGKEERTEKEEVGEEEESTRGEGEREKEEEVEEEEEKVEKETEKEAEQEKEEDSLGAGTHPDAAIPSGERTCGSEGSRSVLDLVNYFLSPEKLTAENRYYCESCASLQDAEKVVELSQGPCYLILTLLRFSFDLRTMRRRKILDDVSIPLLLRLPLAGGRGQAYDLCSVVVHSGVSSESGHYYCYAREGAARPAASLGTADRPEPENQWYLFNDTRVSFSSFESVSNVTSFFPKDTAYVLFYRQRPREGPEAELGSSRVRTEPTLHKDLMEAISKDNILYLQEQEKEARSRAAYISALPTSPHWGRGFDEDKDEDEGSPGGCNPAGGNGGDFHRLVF
The procedure, abridged:
as §1

A further assay concerns the target T4, UniProt Q9UGI0.
T4 sequence (whole entry): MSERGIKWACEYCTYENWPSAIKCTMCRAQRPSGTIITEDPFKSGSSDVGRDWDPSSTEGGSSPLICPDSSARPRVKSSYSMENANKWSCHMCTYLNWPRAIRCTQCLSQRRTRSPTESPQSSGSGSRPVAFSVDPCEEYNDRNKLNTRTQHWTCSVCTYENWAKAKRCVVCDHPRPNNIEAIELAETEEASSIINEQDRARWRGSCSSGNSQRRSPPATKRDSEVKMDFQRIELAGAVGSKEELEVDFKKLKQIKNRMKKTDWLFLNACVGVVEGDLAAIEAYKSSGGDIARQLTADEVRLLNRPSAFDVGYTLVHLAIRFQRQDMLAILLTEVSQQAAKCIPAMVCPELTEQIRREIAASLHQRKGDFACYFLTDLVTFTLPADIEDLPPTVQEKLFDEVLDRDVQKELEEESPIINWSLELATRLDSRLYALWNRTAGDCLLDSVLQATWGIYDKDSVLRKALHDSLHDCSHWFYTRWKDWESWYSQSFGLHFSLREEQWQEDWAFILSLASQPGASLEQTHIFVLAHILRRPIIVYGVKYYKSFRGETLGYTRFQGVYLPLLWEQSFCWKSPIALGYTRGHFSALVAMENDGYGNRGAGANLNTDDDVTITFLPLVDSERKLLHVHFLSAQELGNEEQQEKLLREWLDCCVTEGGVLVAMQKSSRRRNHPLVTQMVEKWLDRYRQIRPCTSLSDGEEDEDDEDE
The procedure, abridged: as §1

For a further assay, the target named is T5, YOD1 (UniProt Q5VVQ6).
T5 sequence (whole entry): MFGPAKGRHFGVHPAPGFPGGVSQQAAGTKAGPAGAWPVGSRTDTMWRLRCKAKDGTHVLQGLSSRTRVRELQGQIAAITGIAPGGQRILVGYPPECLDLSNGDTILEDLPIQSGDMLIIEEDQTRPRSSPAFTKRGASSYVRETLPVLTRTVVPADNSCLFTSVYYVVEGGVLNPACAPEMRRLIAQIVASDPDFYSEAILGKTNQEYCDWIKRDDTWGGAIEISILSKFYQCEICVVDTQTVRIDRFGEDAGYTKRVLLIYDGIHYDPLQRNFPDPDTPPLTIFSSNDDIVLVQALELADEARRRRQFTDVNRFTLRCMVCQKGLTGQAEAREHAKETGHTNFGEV
An outline of the steps:
as §1

Unmarked numbers belong to inactive results.

UniProt O00507, sequence (O00507 whole entry, the tested form may be a part): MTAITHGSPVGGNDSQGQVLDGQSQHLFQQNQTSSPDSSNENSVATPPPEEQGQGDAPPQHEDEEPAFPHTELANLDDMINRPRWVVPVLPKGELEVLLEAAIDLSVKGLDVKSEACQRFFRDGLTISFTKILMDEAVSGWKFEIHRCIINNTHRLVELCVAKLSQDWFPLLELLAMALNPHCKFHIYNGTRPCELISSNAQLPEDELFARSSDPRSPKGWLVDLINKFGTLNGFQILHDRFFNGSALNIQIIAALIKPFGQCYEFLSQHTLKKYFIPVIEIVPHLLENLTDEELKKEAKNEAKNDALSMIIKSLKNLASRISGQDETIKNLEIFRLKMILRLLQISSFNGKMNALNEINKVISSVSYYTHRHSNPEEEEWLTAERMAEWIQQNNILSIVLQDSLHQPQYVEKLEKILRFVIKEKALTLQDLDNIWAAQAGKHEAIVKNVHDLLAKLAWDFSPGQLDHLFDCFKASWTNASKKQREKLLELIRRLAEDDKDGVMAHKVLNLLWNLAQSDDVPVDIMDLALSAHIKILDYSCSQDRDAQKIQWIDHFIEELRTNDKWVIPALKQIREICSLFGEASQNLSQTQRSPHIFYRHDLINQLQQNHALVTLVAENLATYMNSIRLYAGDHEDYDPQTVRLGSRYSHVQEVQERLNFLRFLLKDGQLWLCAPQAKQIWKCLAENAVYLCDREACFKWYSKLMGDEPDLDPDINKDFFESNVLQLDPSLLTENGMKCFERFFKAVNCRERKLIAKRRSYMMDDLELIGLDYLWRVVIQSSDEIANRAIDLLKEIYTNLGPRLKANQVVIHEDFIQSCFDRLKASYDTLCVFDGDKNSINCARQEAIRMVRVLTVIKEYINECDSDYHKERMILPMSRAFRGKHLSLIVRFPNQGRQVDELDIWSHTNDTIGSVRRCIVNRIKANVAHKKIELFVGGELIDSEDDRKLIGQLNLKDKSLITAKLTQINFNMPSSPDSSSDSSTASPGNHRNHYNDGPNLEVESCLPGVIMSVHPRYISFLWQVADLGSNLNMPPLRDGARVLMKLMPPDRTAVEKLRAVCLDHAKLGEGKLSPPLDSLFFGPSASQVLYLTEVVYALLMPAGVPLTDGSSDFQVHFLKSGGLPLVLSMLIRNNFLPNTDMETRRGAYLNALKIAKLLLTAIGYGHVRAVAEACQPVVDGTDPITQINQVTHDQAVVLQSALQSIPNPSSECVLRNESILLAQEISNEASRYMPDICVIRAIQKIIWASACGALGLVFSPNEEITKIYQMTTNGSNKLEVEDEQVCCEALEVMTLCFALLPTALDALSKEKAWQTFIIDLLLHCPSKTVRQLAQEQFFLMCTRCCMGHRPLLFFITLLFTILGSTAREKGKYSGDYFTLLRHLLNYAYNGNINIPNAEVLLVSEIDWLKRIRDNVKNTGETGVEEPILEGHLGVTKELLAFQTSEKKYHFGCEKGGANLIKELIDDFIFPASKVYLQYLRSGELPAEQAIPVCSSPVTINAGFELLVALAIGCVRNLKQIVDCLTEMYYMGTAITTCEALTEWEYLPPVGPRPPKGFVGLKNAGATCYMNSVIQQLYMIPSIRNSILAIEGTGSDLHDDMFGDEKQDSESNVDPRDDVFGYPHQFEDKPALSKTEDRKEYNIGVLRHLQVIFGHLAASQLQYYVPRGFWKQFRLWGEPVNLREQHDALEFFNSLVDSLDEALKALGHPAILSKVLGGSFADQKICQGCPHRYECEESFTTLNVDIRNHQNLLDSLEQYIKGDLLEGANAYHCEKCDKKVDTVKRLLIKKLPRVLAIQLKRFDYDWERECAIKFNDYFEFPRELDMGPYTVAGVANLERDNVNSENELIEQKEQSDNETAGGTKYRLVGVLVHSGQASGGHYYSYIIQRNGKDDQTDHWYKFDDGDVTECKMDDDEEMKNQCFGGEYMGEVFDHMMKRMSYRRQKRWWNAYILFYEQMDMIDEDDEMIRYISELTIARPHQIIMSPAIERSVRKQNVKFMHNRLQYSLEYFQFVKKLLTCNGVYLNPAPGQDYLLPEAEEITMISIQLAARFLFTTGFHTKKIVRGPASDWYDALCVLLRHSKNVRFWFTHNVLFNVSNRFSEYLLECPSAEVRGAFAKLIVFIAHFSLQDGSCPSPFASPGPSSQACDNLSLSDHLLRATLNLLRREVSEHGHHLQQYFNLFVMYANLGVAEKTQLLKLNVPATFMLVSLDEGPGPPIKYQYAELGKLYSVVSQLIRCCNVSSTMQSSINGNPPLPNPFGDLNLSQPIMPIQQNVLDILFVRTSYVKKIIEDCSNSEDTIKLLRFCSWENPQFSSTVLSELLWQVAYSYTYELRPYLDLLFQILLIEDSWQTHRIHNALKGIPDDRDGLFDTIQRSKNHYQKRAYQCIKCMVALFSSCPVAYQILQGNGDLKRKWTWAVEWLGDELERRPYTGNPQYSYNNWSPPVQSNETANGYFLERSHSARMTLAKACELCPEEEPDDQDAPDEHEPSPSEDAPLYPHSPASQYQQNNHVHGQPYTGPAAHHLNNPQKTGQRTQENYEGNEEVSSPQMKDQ
UniProt P51784, sequence (P51784 whole entry): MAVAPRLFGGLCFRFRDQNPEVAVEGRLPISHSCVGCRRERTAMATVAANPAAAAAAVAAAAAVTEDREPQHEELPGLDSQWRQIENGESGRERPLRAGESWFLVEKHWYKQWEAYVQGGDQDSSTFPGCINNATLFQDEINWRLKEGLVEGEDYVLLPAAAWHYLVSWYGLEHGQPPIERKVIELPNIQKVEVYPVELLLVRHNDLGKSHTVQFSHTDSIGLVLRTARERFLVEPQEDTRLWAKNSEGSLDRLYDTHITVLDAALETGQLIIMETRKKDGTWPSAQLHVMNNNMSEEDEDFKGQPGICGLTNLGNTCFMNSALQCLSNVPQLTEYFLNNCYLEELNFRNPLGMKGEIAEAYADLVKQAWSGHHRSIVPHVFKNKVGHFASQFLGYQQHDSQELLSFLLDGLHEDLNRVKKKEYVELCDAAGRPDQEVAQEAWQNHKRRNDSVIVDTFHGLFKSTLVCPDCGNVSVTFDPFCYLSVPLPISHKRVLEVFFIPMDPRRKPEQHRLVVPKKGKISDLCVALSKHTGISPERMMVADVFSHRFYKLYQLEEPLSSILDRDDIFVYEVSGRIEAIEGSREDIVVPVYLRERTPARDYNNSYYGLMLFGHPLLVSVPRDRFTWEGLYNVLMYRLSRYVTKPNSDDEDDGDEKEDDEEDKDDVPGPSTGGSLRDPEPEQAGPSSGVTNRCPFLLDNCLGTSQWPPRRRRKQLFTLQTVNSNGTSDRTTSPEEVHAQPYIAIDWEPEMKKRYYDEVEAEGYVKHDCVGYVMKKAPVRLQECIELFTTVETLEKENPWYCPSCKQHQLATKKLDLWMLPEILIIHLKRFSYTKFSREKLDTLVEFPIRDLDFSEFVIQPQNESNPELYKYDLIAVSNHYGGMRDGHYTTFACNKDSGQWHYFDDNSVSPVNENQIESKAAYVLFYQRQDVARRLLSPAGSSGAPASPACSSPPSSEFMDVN

In the case of `O=C(CCl)N1CCC(S(=O)(=O)c2ccc(F)cc2)CC1`, the “log2 ratio of Biotin-Ahx-Ub-VS probe labelling” value (“log2 ratio” below) was 0.0377 in the assay with UniProt O00507; -0.0572 in the assay with UniProt P51784; -0.0766 with UniProt Q5T2D3; -0.856 with UniProt Q8TE49; -0.104 with UniProt Q9P2H5; -0.887 with UniProt Q9UGI0. Further, in the assay with YOD1, the “log2 ratio” value is 0.119.
As to `Cc1cccnc1NC(=O)C1CCN(C(=O)CCl)CC1.Cl`, the “log2 ratio” value with UniProt O00507 was -0.282; in the assay with UniProt P51784 it was -0.0141; with UniProt Q5T2D3, -0.408; with UniProt Q8TE49 it was -0.254; with UniProt Q9P2H5, -0.348; with UniProt Q9UGI0, -0.465. Moreover, the “log2 ratio” value in the assay with YOD1 is -0.214.
`Cc1ccc(N(C(=O)CCl)C2C=CS(=O)(=O)C2)cc1` (stereo not drawn): the “log2 ratio” value was 0.428 in the assay with UniProt O00507; 0.0438 in the assay with UniProt P51784; 0.136 with UniProt Q5T2D3; -0.0818 in the assay with UniProt Q8TE49; -0.196 with UniProt Q9P2H5; -0.0234 with UniProt Q9UGI0. In addition, the “log2 ratio” value with YOD1 was 0.412.
With `O=C(CCl)NC1CCN(C(=O)C2CCCCC2)CC1`, the “log2 ratio” value was -0.257 with UniProt O00507; 0.122 with UniProt P51784; 0.0478 with UniProt Q5T2D3; -0.283 with UniProt Q8TE49; 0.125 with UniProt Q9P2H5; -0.0541 in the assay with UniProt Q9UGI0. Besides, the “log2 ratio” value with YOD1 was -0.0714.
`Cc1ccccc1CN(C)C(=O)CCl`: the “log2 ratio” value was -1.06 (active) with UniProt O00507; -0.62 with UniProt P51784; -0.704 with UniProt Q5T2D3; -1.06 (active) in the assay with UniProt Q8TE49; -0.712 with UniProt Q9P2H5; -1.3 (active) in the assay with UniProt Q9UGI0. Also, the “log2 ratio” value with YOD1 was -0.638.
Turning to `O=C(CCl)N1CCN(C(=O)Nc2ccccc2)CC1`, the “log2 ratio” value with UniProt O00507 is 0.452; with UniProt P51784, 0.16; in the assay with UniProt Q5T2D3, -0.132; in the assay with UniProt Q8TE49, -0.337; with UniProt Q9P2H5, -0.158; in the assay with UniProt Q9UGI0, 0.0377. For the same compound, the “log2 ratio” value with YOD1 was 0.444.
In the case of `O=C(CCl)Nc1nc(-c2cccs2)cs1`, the “log2 ratio” value in the assay with UniProt O00507 is -0.168; in the assay with UniProt P51784, 0.104; in the assay with UniProt Q5T2D3 it was -0.239; with UniProt Q8TE49, -0.68; with UniProt Q9P2H5 it was -0.138; with UniProt Q9UGI0 it was -2.34 (active). The “log2 ratio” value with YOD1 is 0.237.
Take `O=C(CCl)NCc1noc(C2CC2)n1`: the “log2 ratio” value with UniProt O00507 was -0.504; in the assay with UniProt P51784 it was 0.0106; in the assay with UniProt Q5T2D3, -0.464; with UniProt Q8TE49 it was -0.385; in the assay with UniProt Q9P2H5, -0.13; in the assay with UniProt Q9UGI0 it was -0.133. In addition, the “log2 ratio” value with YOD1 is -0.415.
For `O=C(CCl)NC1CCC(C(F)(F)F)CC1` (stereo not drawn), the “log2 ratio” value with UniProt O00507 was -0.728; with UniProt P51784 it was 0.104; with UniProt Q5T2D3, -0.211; in the assay with UniProt Q8TE49 it was -0.706; with UniProt Q9P2H5, 0.159; with UniProt Q9UGI0, -0.54. Moreover, the “log2 ratio” value in the assay with YOD1 was -0.348.
